Compounds with a hit are over-represented: about 7.7% of the library has one in this group of screens.
FBPA Giardia inh: qHTS Assay for Inhibitors of Fructose-1,6-bisphosphate Aldolase from Giardia Lamblia; Potency, µM (doses to about 59.6 µM), for inactives: at the top dose activity, negative = inhibition, hits mostly inhibitors; purified Giardia FBPA; 0.71% of 290,000 active; AID 2451, 2010; A8B2U2; also: potency is read from the fitted curve at half-maximal effect; nearly all actives have a fitted effect of over 55% in size
Target sequence (A8B2U2 whole entry, looked up): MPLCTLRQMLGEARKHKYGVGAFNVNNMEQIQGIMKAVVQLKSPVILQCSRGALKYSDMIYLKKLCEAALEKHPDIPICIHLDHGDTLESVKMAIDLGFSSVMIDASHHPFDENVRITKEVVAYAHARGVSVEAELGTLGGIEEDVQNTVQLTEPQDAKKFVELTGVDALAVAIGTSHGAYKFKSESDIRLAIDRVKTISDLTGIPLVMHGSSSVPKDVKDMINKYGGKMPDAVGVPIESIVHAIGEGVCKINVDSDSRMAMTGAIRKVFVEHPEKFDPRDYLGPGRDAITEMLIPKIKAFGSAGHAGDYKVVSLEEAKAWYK
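Giardia FBPA (40 nM reagent) was preincubated 10 min at RT with compound (up to 57.5 uM final), then substrate plus GAPDH/TPI/NAD/arsenate coupling system with diaphorase/resazurin was added; resorufin fluorescence (525/598 nm) was read after 20 min.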
TbPYK inhibitor: qHTS of Trypanosoma Brucei Inhibitors. pyruvate kinase (Trypanosoma brucei), Q57TT1. TbPYK enzyme, Kinase-Glo Plus ATP luminescence, 45 min. Potency, µM (titrated, usually from 76.8 µM), without a hit: at the highest dose activity, negative = inhibition, actives largely listed as inhibitors. 0.12% of 410,000 active. AID 624173, 2012; also: potency is read from the fitted curve at half-maximal effect; nearly all actives have a fitted effect of over 50% in size
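Luminescent Kinase-Glo Plus end-point after 45 min room-temperature reaction of T. brucei pyruvate kinase started with 130 uM ADP (final). Buffer TEA 50 mM pH 7.2 with KCl, MgCl2, BSA, Tween-20; titration-based qHTS with fitted concentration-effect curves.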
RE007 growth inh: qHTS Assay for Inhibitors of the HIV-1 protein Vpr | S. pombe RE007 Vpr strain, BacTiter-Glo ATP luminescence, 24 h | Potency, µM (doses to about 92.2 µM), inactives show at the top dose activity change, negative = less growth, most hits filed as inhibitors | 0.21% of 360,000 active; active = well fitted falling curve with a large enough effect; inconclusive = small, poorly fitted or top-dose-only effect; inactive = no such curve, though single readings can be large or run the other way; also: potency is read from the fitted curve at half-maximal effect; nearly all actives have a fitted effect of over 50% in size
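Fission yeast strain RE007, carrying one chromosomally integrated HIV-1 vpr copy, was seeded at OD 0.01 in PMG+AL medium with 23 nL pinned compound. After 24 h at 30 °C and 99% humidity, viability was read by BacTiter-Glo luminescence.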
Sm TGR inh: qHTS Assay for the Inhibitors of Schistosoma Mansoni Peroxiredoxins. Schistosoma mansoni thioredoxin glutathione reductase (TGR), Q962Y6. purified TGR, DTNB reduction, TNB absorbance 405 nm. Potency, µM (titrated, usually from 114 µM), without a hit: top-dose activity change, negative = inhibition, actives largely listed as inhibitors. 3% of 360,000 active. AID 485364, 2010; also: potency is read from the fitted curve at half-maximal effect; nearly all actives have a fitted effect of over 60% in size
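First, TGR (20 nM dispensed) and NADPH were mixed with compound. Second, a 15 min room-temperature incubation followed. Third, further NADPH and then DTNB were added to start the reaction. Finally, TNB absorbance was monitored kinetically.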
HCMV antiviral: qHTS Assay for inhibitors of the human cytomegalovirus (HCMV); HFF cells, HCMV-luciferase reporter, 72 h; hits give low values; activity change, negative = inhibition, % at 57.5 µM; 4.5% of 410,000 active; in the data active = activity change below about -60%; inconclusive = no clear call, values can overlap the other calls; inactive = above about -39%
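Two compound doses tested in HFFs infected with HCMV-luciferase, MOI 1 PFU/cell, 72 h at 37C. Lysate luminescence read with OneGlo; data normalized against buffer-only and 10uM Salinomycin inhibitor controls.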
FMDV antiviral: High Throughput Screening for Foot and Mouth Disease Virus Antivirals; FMDV antiviral cell-based qHTS; Potency, µM (doses to about 57.9 µM), without a hit: at the top dose activity change, negative = inhibition, most hits filed as inhibitors; 1.2% of 410,000 active; AID 1159524, 2015; calls by dose curve; tested in HEK293T cells; also: read-out not given here; potency is read from the fitted curve at half-maximal effect; nearly all actives have a fitted effect of over 45% in size
An asterisk follows results filed as active; ? = inconclusive; / = no result given; ! = not confirmed by another sample. Unless noted, calls follow the shape of the dose curve; as a rule, active = well fitted curve in the direction sought with a large enough effect; inconclusive = small, poorly fitted or top-dose-only effect, or another doubt; inactive = no such curve, though single readings can be large; an effect the other way counts as inactive or inconclusive. % is scaled to controls: 0 for no effect and ±100 for the full control effect.

SMILES	FBPA Giardia inh	TbPYK inhibitor	RE007 growth inh	Sm TGR inh	HCMV antiviral	FMDV antiviral
CC(/C=C/c1ccco1)=N\NC(=O)c1cc(Cl)ccc1O	-27.4%	-6.5%	-16.6%	8.91µM*	3.7	22.6%
Oc1ccc(CNc2ccccc2F)c2cccnc12	15.5%	-12.1%	-12.1%	0.112µM*	-89.2*	-20.9%
Cc1ccccc1NC(=O)/C(=C/c1ccco1)c1ccccc1	-7.8%	-6.0%	-21.0%	?	-104.3*	0.0%
O=C(CSc1nnc(-c2ccc(Cl)cc2)n1Cc1ccco1)c1cccs1	13.3%	-16.2%	7.3%	28.2µM*	60.4	/
Cc1ccc(-c2ccc(/C=C3\SC(N4CCOCC4)=NC3=O)o2)cc1	-17.4%	-10.3%	-17.8%	?	-4.1	-14.3%
O=C(CSc1nc2c([nH]c3ccccc32)c(=O)n1-c1cccc(Cl)c1)N1CCOCC1	-11.7%	0.8%	3.8%	-9.6%	-92.9*!	-33.9%
CC(C)OC(=O)/C(=C/c1ccco1)c1ccccc1	-9.6%	-1.8%	-14.6%	10µM*	-11.5	-13.7%
O=C(NC1CCCc2c1cnn2-c1ccccc1F)c1ccncc1 (stereo not given)	/	-8.1%	-2.5%	/	-84.0*	?
N#Cc1nc(Nc2cc(F)cc(F)c2)c2ncn(CC(F)F)c2n1	/	0.1%	/	-5.7%	30.7	-18.4%
Cc1oc(-c2ccc(C(=O)NCc3ccccc3)cc2)nc1CS(=O)(=O)c1ccccc1	/	-9.1%	/	-29.2%	-0.5	?
Cc1cnc(-n2ncc(C(=O)N[C@H]3CCCCNC3=O)c2C2CC2)nc1-c1cccs1	/	/	/	/	/	-8.4%
C=C1CCN(Cc2ccccc2)S(=O)(=O)c2ccccc21	-24.8%	1.5%	-0.5%	-5.4%	-22.4	-5.0%
CCN(CCCNC(=O)c1nn(-c2ccc(OC)c(Cl)c2)c(=O)c2c1c1ccccc1n2C)c1cccc(C)c1	/	-5.1%	/	-13.3%	19.0	-6.0%
Cc1[nH]c2ccccc2c1C(O)c1ccncc1 (stereo not given)	3.4%	-2.6%	-2.8%	25.1µM*	-20.0	11.0%
Cc1ccc(NC(=O)COC(=O)CCc2c[nH]c3ccccc23)cc1	/	6.2%	3.1%	/	0.0	-1.7%
Cc1cc(N2CCN(C)CC2)nc2ccc(NC(=O)Nc3ccccc3Cl)cc12	/	0.2%	/	3.2%	-99.8*	19.8%
COc1cc(C2C3=C(CCCC3=O)Nc3[nH]n(-c4ccccc4)c(=O)c32)ccc1O (stereo not given)	?	-11.5%	3.5%	?	-26.7	17.6%
O=C(c1ccc(S(=O)(=O)Cc2ccccc2Cl)c([N+](=O)[O-])c1)N1CCN(c2ccccn2)CC1	-9.2%	-2.9%	-8.7%	7.94µM*	-97.2*	15.8µM*
CCOC(=O)C1(CCc2ccccc2)CCN(Cc2ccc(O)cc2)CC1	-0.4%	1.5%	-10.7%	32.3%	-3.3	?
CCOC(=O)Nc1cc(=O)c([N+](=O)[O-])c(N)[nH]1	/	/	/	/	9.5	/
O=S(=O)(Nc1cccnc1)c1ccc(C2CCCCC2)cc1	23.0%	-3.6%	16.2%	-7.0%	-65.7*	-30.6%
Cc1ccc(CN2CC(N3CCC[C@@H]3C)CS2(=O)=O)cc1 (stereo not given in full)	/	/	/	/	1.3	/
COc1ccc2c(c1)cc(C)c1nnc(SCC(=O)N3CCN(C(=O)c4ccco4)CC3)n12	0.4%	2.6%	3.2%	?	/	/
O=C(NCc1cccnc1)c1cnn(-c2nccc(-c3cccs3)n2)c1C1CC1	/	/	/	/	/	-18.3%
COc1ccc(-c2noc(N3CCC(C(=O)N4CCN(c5cccc(OC)c5)CC4)CC3)n2)cc1	/	-4.7%	/	-1.6%	-83.7*	?
Cc1nn(C(=O)c2ccc(Cl)cc2)c(C)c1S(=O)(=O)N1CCOCC1	/	-5.3%	/	?	-2.5	-5.2%
